Measured values as given in the supplement of paper PMC10849652.
The full data set covers some 7,900 targets. This sample favours those with a hit. About 0.6% of all pairs of compound and target were hits.

Assays:
Assay in all cases: log2 fold change, soluble protein after heating vs DMSO (PISA); higher = thermal stabilisation; K562 cells, 10 uM, 30 min; active = over 0.2 and 3.5 SD of the protein, either way, in both replicates (recomputed)
bafetinib = compound: Cc1ccc(NC(=O)c2ccc(CN3CC[C@H](N(C)C)C3)c(C(F)(F)F)c2)cc1Nc1nccc(-c2cncnc2)n1 [bafetinib]
How it was run: (§1)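 K562 cells at 2×10^6 cells/mL were exposed to 10 μM compound for 30 min, then aliquots were heated for 3 min across 48°C-58°C, pooled, and extracted in PBS containing 0.5% NP-40 at 4°C. The supernatant after 21,000xg for 90 min was taken as soluble protein and measured by TMTpro 16plex LC-MS/MS with channel sums equalised. Thermal stability is reported relative to control samples, with values from duplicates. Fold changes are given on a log2 scale.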

[1] = compound: Cc1cccc(CC(=O)N2CCc3c2ccc(-c2cn(C)c4ncnc(N)c24)c3F)n1
How it was run: as §1

nilotinib = compound: Cc1cn(-c2cc(NC(=O)c3ccc(C)c(Nc4nccc(-c5cccnc5)n4)c3)cc(C(F)(F)F)c2)cn1 [nilotinib]
How it was run: as §1

[2] = compound: Cc1nc(Nc2n[nH]c3c2CN(C(=O)N[C@H](CN(C)C)c2ccccc2)C3(C)C)c2sccc2n1
How it was run: as §1

dasatinib = compound: Cc1nc(Nc2ncc(C(=O)Nc3c(C)cccc3Cl)s2)cc(N2CCN(CCO)CC2)n1 [dasatinib]
How it was run: as §1

[3] = compound: Cc1ncc(-c2ccnc(Nc3ccc(S(C)(=O)=O)cc3)n2)n1C(C)C
How it was run: as §1

[4] = compound: Cn1cc(-c2ccc3c(c2)CCN3C(=O)Cc2cccc(C(F)(F)F)c2)c2c(N)ncnc21
How it was run: as §1

[5] = compound: Cn1cc(-c2ccc3nnc(C(F)(F)c4ccc5ncccc5c4)n3n2)cn1
How it was run: as §1

tipifarnib = compound: Cn1cncc1[C@@](N)(c1ccc(Cl)cc1)c1ccc2c(c1)c(-c1cccc(Cl)c1)cc(=O)n2C [tipifarnib]
How it was run: as §1

mubritinib = compound: FC(F)(F)c1ccc(/C=C/c2nc(COc3ccc(CCCCn4ccnn4)cc3)co2)cc1 [mubritinib]
How it was run: as §1

Measured: log2 fold change

PDE4DIP isoform 4 (UniProt Q5VU43)
inactive: bafetinib 0.022 | [1] -0.071 | nilotinib -0.054 | [2] -0.113 | dasatinib 0.037 | [3] -0.027 | [4] 0.021 | [5] 0.021 | tipifarnib 0.038 | mubritinib 0.022

PRMT7 (UniProt Q9NVM4)
inactive: bafetinib -0.114 | [1] -0.086 | nilotinib -0.002 | [2] -0.047 | dasatinib -0.213 | [3] -0.01 | [4] -0.038 | [5] 0.124 | tipifarnib -0.116 | mubritinib 0.092

PTPN23 (UniProt Q9H3S7)
inactive: bafetinib 0.028 | [1] 0.053 | nilotinib -0.07 | [2] -0.096 | dasatinib -0.199 | [3] 0.059 | [4] -0.016 | [5] 0.02 | tipifarnib -0.069 | mubritinib 0.034

PRKAG1 isoform 3 (UniProt P54619)
UniProt P54619, sequence (P54619 whole entry, looked up): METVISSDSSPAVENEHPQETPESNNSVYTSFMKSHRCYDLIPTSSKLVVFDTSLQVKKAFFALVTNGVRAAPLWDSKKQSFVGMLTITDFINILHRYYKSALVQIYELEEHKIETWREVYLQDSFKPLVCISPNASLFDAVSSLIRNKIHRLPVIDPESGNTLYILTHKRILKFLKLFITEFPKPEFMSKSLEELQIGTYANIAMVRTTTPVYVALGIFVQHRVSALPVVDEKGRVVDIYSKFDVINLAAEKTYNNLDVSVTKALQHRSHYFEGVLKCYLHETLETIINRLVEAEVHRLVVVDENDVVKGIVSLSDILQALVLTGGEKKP
inactive: bafetinib -0.098 | [1] 0.001 | nilotinib -0.079 | [2] -0.189 | dasatinib -0.056 | [3] -0.01 | [4] 0.001 | [5] 0.022 | tipifarnib 0.007 | mubritinib -0.052

PPP2R5C isoform 5 (UniProt Q13362)
inactive: bafetinib -0.024 | [1] 0.005 | nilotinib -0.168 | [2] -0.026 | dasatinib -0.227 | [3] 0.026 | [4] 0.031 | [5] -0.06 | tipifarnib -0.099 | mubritinib 0.042

PSMD1 (UniProt Q99460)
UniProt Q99460, sequence (Q99460 whole entry, looked up): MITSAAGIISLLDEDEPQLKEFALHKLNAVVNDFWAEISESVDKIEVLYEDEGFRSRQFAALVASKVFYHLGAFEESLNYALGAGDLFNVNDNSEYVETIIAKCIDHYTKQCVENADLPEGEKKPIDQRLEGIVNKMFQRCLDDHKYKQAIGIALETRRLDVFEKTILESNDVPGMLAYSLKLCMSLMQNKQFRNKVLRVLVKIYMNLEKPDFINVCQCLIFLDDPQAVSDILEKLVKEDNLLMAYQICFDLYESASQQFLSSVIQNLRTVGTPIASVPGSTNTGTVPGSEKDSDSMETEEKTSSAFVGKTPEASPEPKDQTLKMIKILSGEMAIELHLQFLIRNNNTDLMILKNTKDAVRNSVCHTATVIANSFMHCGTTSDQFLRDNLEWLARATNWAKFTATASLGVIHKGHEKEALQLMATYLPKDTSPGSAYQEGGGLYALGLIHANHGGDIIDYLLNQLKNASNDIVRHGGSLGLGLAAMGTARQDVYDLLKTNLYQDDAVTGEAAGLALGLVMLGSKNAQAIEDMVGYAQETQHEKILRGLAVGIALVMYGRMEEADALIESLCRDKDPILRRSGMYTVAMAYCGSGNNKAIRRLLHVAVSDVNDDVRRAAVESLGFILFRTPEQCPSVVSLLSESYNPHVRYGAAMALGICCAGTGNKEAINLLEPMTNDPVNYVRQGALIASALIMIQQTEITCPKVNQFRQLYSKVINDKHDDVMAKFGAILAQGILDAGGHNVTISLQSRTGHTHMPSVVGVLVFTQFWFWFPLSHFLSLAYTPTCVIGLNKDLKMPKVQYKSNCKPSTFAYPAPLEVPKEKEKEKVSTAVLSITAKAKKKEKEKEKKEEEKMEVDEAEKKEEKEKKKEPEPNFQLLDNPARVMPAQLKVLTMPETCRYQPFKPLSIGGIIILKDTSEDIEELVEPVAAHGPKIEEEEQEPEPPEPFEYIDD
inactive: bafetinib 0.16 | [1] 0.037 | nilotinib 0.006 | [2] 0.041 | dasatinib 0.065 | [3] -0.017 | [4] -0.102 | [5] 0.019 | tipifarnib 0.068 | mubritinib -0.019

PDE12 (UniProt Q6L8Q7)
inactive: bafetinib -0.013 | [1] 0.002 | nilotinib -0.004 | [2] 0.017 | dasatinib -0.061 | [3] -0.006 | [4] 0.067 | [5] 0.066 | tipifarnib -0.078 | mubritinib 0.066

PARN (UniProt O95453)
inactive: bafetinib -0.104 | [1] 0.019 | nilotinib -0.018 | [2] -0.073 | dasatinib -0.182 | [3] -0.011 | [4] -0.003 | [5] 0.018 | tipifarnib -0.01 | mubritinib 0.076

PSMA3 (UniProt P25788)
inactive: bafetinib 0.06 | [1] 0.003 | nilotinib 0.041 | [2] 0.041 | dasatinib 0.029 | [3] 0.008 | [4] -0.003 | [5] -0.005 | tipifarnib 0.006 | mubritinib -0.016

POLA1 (UniProt P09884)
inactive: bafetinib 0.021 | [1] 0.021 | nilotinib -0.043 | [2] -0.033 | dasatinib -0.173 | [3] 0.01 | [4] 0.019 | [5] 0.014 | tipifarnib -0.091 | mubritinib 0.064

PTPA (UniProt Q15257)
inactive: bafetinib -0.038 | [1] 0.011 | nilotinib -0.014 | [2] 0.012 | dasatinib -0.014 | [3] -0.002 | [4] 0.034 | [5] 0.03 | tipifarnib 0.013 | mubritinib 0.028

PIGG (UniProt Q5H8A4)
UniProt Q5H8A4, sequence (Q5H8A4 whole entry, looked up): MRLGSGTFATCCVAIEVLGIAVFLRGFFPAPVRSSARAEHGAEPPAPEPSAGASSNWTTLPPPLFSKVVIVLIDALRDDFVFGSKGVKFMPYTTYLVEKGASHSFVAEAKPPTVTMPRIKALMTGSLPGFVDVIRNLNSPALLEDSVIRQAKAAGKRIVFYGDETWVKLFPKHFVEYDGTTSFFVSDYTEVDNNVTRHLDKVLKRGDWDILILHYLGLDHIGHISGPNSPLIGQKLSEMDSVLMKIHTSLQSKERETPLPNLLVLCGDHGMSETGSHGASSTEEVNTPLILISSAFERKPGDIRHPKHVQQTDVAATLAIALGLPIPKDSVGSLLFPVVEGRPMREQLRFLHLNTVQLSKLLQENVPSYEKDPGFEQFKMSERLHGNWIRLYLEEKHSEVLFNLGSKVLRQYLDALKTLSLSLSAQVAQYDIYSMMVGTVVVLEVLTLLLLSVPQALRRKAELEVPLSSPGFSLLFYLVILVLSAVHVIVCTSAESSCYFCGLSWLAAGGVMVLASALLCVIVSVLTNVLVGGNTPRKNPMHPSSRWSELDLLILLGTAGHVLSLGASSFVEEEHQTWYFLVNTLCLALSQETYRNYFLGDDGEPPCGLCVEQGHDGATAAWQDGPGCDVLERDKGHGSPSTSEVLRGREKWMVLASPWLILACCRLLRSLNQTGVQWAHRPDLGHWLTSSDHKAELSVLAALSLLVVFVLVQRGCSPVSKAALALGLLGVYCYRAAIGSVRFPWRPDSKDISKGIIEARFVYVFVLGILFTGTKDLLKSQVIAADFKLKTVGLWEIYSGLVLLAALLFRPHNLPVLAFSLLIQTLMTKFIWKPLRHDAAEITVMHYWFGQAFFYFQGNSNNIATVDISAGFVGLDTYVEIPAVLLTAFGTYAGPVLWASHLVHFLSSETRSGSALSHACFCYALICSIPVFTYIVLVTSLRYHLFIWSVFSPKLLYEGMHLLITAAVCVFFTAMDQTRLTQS
inactive: bafetinib -0.034 | [1] 0.047 | nilotinib 0.083 | [2] 0.007 | dasatinib -0.013 | [3] -0.022 | [4] 0.004 | [5] -0.044 | tipifarnib 0.012 | mubritinib 0.038

PAK4 (UniProt O96013)
active: [2] 0.352
inactive: bafetinib -0.072 | [1] 0.011 | nilotinib -0.016 | dasatinib -0.068 | [3] 0.01 | [4] 0.04 | [5] 0.007 | tipifarnib 0.015 | mubritinib -0.092

PDPK1 (UniProt O15530)
inactive: bafetinib -0.06 | [1] 0.051 | nilotinib -0.104 | [2] 0.089 | dasatinib -0.169 | [3] -0.084 | [4] 0.077 | [5] 0.011 | tipifarnib -0.043 | mubritinib 0.022

PYGB (UniProt P11216)
UniProt P11216, sequence (P11216 whole entry, looked up): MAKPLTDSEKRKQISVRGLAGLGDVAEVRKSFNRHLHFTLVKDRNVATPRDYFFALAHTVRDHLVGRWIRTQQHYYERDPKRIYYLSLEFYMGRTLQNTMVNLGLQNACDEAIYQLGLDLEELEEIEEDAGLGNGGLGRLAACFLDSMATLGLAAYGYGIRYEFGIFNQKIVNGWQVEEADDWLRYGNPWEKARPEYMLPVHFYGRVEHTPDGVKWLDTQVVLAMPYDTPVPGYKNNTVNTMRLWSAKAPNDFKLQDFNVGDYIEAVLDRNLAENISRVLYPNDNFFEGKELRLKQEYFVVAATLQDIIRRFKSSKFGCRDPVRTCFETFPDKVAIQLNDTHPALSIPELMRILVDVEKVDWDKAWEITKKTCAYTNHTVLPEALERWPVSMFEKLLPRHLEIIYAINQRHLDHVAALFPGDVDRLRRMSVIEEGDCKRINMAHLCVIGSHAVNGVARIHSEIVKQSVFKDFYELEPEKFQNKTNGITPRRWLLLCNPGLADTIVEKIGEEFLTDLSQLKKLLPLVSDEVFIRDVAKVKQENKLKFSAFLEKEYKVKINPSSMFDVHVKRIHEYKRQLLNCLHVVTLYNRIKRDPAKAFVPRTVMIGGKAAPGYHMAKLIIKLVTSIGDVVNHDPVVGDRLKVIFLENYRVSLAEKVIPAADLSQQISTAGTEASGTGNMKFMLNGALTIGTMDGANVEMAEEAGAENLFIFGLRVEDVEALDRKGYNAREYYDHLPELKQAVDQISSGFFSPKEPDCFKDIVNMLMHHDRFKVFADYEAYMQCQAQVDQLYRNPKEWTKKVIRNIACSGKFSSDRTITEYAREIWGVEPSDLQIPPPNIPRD
active: bafetinib -0.317 | nilotinib -0.358
inactive: [1] 0 | [2] 0.02 | dasatinib -0.042 | [3] -0.032 | [4] 0.026 | [5] -0.007 | tipifarnib 0.035 | mubritinib 0.014

PEF1 (UniProt Q9UBV8)
inactive: bafetinib -0.106 | [1] 0.089 | nilotinib -0.005 | [2] 0.012 | dasatinib -0.047 | [3] -0.013 | [4] 0.132 | [5] 0.113 | tipifarnib -0.126 | mubritinib 0.099

PDCD4 (UniProt Q53EL6)
inactive: bafetinib 0.065 | [1] -0.014 | nilotinib 0.017 | [2] 0.025 | dasatinib -0.144 | [3] 0.144 | [4] 0.022 | [5] 0.077 | tipifarnib -0.172 | mubritinib 0.104

QRSL1 (UniProt Q9H0R6)
inactive: bafetinib -0.036 | [1] 0.048 | nilotinib -0.041 | [2] -0.028 | dasatinib -0.171 | [3] 0.045 | [4] 0.037 | [5] 0.024 | tipifarnib 0.002 | mubritinib -0.102

PKN1 isoform 2 (UniProt Q16512)
UniProt Q16512, sequence (Q16512 whole entry, looked up): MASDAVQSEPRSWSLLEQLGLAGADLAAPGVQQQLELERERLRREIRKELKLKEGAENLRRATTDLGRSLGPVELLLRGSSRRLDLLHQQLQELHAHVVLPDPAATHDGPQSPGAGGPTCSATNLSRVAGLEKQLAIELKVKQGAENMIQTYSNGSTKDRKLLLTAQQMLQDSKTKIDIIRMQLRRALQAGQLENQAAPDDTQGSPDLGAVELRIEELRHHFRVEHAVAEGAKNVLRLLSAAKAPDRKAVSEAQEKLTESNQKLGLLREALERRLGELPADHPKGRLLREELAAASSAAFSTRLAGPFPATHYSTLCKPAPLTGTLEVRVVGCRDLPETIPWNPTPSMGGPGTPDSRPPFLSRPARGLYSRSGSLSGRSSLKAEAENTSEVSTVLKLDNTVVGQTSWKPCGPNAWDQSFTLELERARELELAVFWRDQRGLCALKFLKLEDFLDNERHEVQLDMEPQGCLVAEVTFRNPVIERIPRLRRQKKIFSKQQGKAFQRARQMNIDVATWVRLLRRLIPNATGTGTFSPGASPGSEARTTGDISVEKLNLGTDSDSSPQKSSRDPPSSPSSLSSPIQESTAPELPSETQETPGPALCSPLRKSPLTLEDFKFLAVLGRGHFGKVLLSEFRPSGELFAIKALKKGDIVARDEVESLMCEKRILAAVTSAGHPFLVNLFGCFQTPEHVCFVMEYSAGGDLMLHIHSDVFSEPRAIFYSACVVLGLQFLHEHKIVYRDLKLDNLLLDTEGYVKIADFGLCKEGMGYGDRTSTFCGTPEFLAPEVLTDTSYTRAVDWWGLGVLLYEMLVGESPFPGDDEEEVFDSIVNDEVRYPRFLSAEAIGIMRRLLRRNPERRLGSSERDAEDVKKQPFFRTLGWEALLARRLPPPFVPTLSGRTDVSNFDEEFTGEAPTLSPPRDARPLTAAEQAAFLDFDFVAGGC
active: [2] -0.705
inactive: bafetinib -0.006 | [1] 0.038 | nilotinib -0.044 | dasatinib -0.154 | [3] -0.019 | [4] -0.02 | [5] -0.008 | tipifarnib -0.046 | mubritinib 0.098

PPP2R5E (UniProt Q16537)
UniProt Q16537, sequence (Q16537 whole entry, looked up): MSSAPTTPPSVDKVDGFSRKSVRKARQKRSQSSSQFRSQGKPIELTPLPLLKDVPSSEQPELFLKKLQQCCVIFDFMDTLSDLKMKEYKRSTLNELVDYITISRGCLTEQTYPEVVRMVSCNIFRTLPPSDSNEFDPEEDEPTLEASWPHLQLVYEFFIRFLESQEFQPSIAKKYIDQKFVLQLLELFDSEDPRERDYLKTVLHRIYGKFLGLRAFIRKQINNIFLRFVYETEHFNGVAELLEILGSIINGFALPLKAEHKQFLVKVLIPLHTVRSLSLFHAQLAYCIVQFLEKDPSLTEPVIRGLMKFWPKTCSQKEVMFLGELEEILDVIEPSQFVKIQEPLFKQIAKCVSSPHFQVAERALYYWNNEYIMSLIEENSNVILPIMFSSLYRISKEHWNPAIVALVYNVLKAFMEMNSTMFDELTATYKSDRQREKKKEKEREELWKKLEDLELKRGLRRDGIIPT
inactive: bafetinib -0.023 | [1] -0.058 | nilotinib -0.11 | [2] 0.057 | dasatinib -0.074 | [3] -0.059 | [4] -0.049 | [5] -0.037 | tipifarnib -0.159 | mubritinib 0.018

PRMT3 (UniProt O60678)
UniProt O60678, sequence (O60678 whole entry, looked up): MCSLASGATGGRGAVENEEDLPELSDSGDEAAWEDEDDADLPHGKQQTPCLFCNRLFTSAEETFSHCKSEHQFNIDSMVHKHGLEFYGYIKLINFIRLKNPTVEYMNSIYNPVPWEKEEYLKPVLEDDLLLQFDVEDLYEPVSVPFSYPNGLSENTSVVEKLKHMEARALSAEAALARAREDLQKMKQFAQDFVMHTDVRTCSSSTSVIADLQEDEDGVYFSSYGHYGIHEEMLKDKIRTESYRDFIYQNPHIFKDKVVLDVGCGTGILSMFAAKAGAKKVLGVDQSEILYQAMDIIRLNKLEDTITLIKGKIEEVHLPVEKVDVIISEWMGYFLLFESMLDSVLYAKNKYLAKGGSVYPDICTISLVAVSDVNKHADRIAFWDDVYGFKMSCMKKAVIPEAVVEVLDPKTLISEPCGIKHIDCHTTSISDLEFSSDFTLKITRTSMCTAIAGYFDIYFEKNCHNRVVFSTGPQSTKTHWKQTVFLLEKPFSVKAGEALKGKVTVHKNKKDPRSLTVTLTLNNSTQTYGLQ
inactive: bafetinib 0.048 | [1] 0.034 | nilotinib -0.155 | [2] 0.011 | dasatinib -0.153 | [3] -0.02 | [4] -0.044 | [5] -0.004 | tipifarnib -0.126 | mubritinib 0.081

PRKAR2A (UniProt P13861)
active: [2] -0.606
inactive: bafetinib 0.029 | [1] 0.007 | nilotinib 0.139 | dasatinib -0.055 | [3] -0.026 | [4] 0.07 | [5] 0.102 | tipifarnib 0.004 | mubritinib 0.042

PTP4A1 (UniProt Q93096)
active: [3] -0.299
inactive: bafetinib -0.023 | [1] 0.013 | nilotinib 0.039 | [2] -0.049 | dasatinib 0.108 | [4] 0.181 | [5] 0.093 | tipifarnib -0.005 | mubritinib 0.074

PSMD8 (UniProt P48556)
inactive: bafetinib 0.089 | [1] -0.013 | nilotinib 0.039 | [2] 0.054 | dasatinib 0.029 | [3] -0.031 | [4] -0.07 | [5] 0.009 | tipifarnib 0.117 | mubritinib -0.032

PPID (UniProt Q08752)
inactive: bafetinib 0.015 | [1] 0.075 | nilotinib -0.113 | [2] -0.13 | dasatinib -0.206 | [3] 0.062 | [4] 0.023 | [5] 0.076 | tipifarnib -0.148 | mubritinib -0.005

PSMD6 (UniProt Q15008)
inactive: bafetinib 0.115 | [1] 0.008 | nilotinib 0.022 | [2] 0.054 | dasatinib 0.059 | [3] -0.014 | [4] -0.083 | [5] -0.035 | tipifarnib 0.03 | mubritinib -0.012

PSMD2 (UniProt Q13200)
inactive: bafetinib 0.079 | [1] 0 | nilotinib -0.031 | [2] 0.061 | dasatinib 0.031 | [3] -0.005 | [4] -0.12 | [5] -0.006 | tipifarnib 0.07 | mubritinib -0.038

PELP1 (UniProt Q8IZL8)
inactive: bafetinib 0.005 | [1] -0.115 | nilotinib -0.007 | [2] 0.007 | dasatinib 0.004 | [3] -0.047 | [4] 0.064 | [5] -0.034 | tipifarnib 0.063 | mubritinib -0.009

PUF60 (UniProt Q9UHX1)
active: [2] -0.703
inactive: bafetinib 0.077 | [1] -0.04 | nilotinib -0.022 | dasatinib -0.085 | [3] -0.001 | [4] 0.008 | [5] -0.046 | tipifarnib -0.034 | mubritinib 0.024

PRKAA1 isoform 2 (UniProt Q13131)
active: [2] -0.206
inactive: bafetinib -0.096 | [1] 0.035 | nilotinib -0.029 | dasatinib -0.069 | [3] -0.011 | [4] 0.082 | [5] 0.028 | tipifarnib -0.012 | mubritinib -0.012
